Screening results (PubChem BioAssay)
Tgondii IFNg – inhibitors of Toxoplasma gondii growth with IFN-gamma | Toxoplasma gondii growth in IFN-gamma-treated host cells; hits give low values | activity change, negative = inhibition, % (no concentration beside the values) | 69,000 tested, 3.8% active | AID 1259416; in the data active means activity change below about -70%, passing the limit was not always enough;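 further: host cells are HeLa cells infected with Toxoplasma gondii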
Starred values were filed as active, the others as inactive; i = inactive; ! = repeats disagree. The sample as a whole holds a higher share of hits than the screen did.

SMILES	Tgondii IFNg
CCNC(=O)c1nc(Nc2ccccc2)c2ccccc2n1	-27.1
O=C(Cc1ccccc1)N1CCC2(CC1)Nc1ccc(Cl)cc1-n1cccc12	60.7
Cc1cc(C)c(Cn2nc(C(C)(C)C)cc2C(=O)Nc2ccc3c(c2)OCO3)c(C)c1	-98.6*
Cc1ccc(NC(=O)CN2C(=O)CCc3cc(S(=O)(=O)N4CCC(C)CC4)ccc32)cc1C	-99.2*
Cc1nn(-c2cccc(C(=O)N3CCCC(N)CC3)c2)c(=O)c2ccccc12 (stereo not given)	8.5
Cc1coc2c1C(=O)C(=O)c1c-2ccc2c(C)cccc12	-72.0*
COc1ccc(-c2nc(Nc3ccc(Cl)cc3)c3ccccc3n2)cc1	-42.3
Cc1ccccc1-c1nc(CN(C)S(=O)(=O)c2ccccc2)c(C)o1	-0.5
Fc1ccc(CSc2nc(NCc3ccc(Cl)cc3)c3ccccc3n2)cc1	-19.3
CC(C)CN1C(=O)CCc2cc(NS(=O)(=O)c3ccc(F)cc3F)ccc21	-4.2
O=c1[nH]c2cc(C(F)(F)F)cc(Br)c2[nH]c1=O	-64.0
COc1ccc(NC(=O)Nc2ccc(-c3nc(-c4cc(C)ccc4C)co3)cc2)c(OC)c1	-16.9
CC(NC(=O)c1cnn2c1CCCC2)c1cn2ccsc2n1 (stereo not given)	-8.1
Cc1ccc(NC(=O)CN2CCC3(CC2)N=C(c2ccc(C)c(C)c2)C(=O)N3)c(Cl)c1	13.3
O=C1NC(c2ccccc2)(C(F)(F)F)Sc2nc3ccccc3n21 (stereo not given)	7.8
CSc1ccc(CNC(=O)c2ccc(-c3nc(CN4CCc5ccccc54)c(C)o3)cc2)cc1	17.6
Cc1onc(C(C)C)c1C(=O)Nc1nnc(Cc2cccc(F)c2)s1	-28.6
Fc1ccc(N2CCC3(CC2)CC(c2cccnc2)CO3)cc1 (stereo not given)	-81.7*
NC(=O)C1CCCc2c1[nH]c1ccc(Cl)cc21 (stereo not given)	-8.3
Cc1cc(C)cc(NC(=O)CN2C(=O)CCc3cc(S(=O)(=O)N4CCC(C)CC4)ccc32)c1	19.3
COc1ccccc1NC(=S)Nc1ccccc1OC	7.4
Cc1ccc(S(=O)(=O)Nc2ccc3c(c2)C(=O)N([C@H](C)CO)C[C@H](C)[C@@H](CN(C)S(=O)(=O)c2cccs2)OCCCC[C@H](C)O3)cc1	-121.9*
COc1ccc(Cl)cc1NC(=O)c1c(O)c2cccnc2[nH]c1=O	29.6
CCN(CC)c1ncnc2c1cnn2CC(=O)NCc1ccc2c(c1)OCO2	-64.4
COCCN1CCC2(CC1)CC1(CCN(C(=O)CC(C)C)CC1)N(C)C2=O	-13.3
SMILES	Tgondii IFNg
Cc1cc(Nc2ccc(NC(=O)c3ccc(Nc4ccnc5ccccc45)cc3)cc2)nc(N)n1	-78.1*
COc1ccc(-c2nc(Cn3c(=O)c4c(C)cc(C)nc4n(-c4ccccc4)c3=O)c(C)o2)cc1OC	2.9
O=C(CC1CCCCC1)Nc1ccc(-c2nc(-c3ccccc3)co2)cc1	4.9
O=C(NC1CCC(n2cnnc2)CC1)C1CC12CCCC2 (stereo not given)	-1.4
O=C(NCc1ccc(Cl)cc1)c1c(O)c2ccccc2n(-c2ccccc2)c1=O	-124.4*
COc1cccc(CNC(=O)c2nc(Nc3ccc(F)cc3)c3ccccc3n2)c1	21.6
Cc1noc(C)c1NC(=O)Nc1ccc2c(c1)C(=O)N([C@H](C)CO)C[C@@H](C)[C@H](CN(C)S(=O)(=O)c1cccs1)OCCCC[C@@H](C)O2	90.3
COc1ccc(C(=O)NCCc2csc(-c3ccc(F)cc3)n2)c(OC)c1	-96.7*
O=C(CCC1CCCC1)Nc1cnn(-c2ncncc2N2CCOCC2)c1	-62.5
O=C(NCc1cccc(F)c1)c1cc2c(s1)CCN2C(=O)c1ccccc1	-81.8*
Cc1ccc(-c2nnn(CC(=O)Nc3ccc(N4CCCS4(=O)=O)cc3)n2)cc1	4.8
CCCn1c(=O)c(-c2nc(-c3ccc(OC)cc3)no2)c(O)c2ccccc21	-8.9
Cc1ccc(C2(O)CCN(C(=O)c3cc(=O)[nH]c4ccc(F)cc34)CC2)nc1	3.2
CCn1c(C2CCCN(Cc3ccc(S(C)(=O)=O)cc3)C2)nn(C)c1=O (stereo not given)	-2.2
O=C(CCCc1nc(-c2ccco2)no1)N1CC2C[C@@H]3CC1C[C@H](C2)C3	-0.8
COc1ccc(-c2nc(Cn3nnc(-c4nc(-c5ccccn5)no4)c3C)c(C)o2)cc1	2.7
O=C(NCc1nc(-c2ccncc2)n[nH]1)Nc1ccccc1C(F)(F)F	-20.3
O=C1CC(c2ccsc2)c2cc3cn[nH]c3cc2N1 (stereo not given)	1.1
CCN(CC)CCNC(=O)c1cncc(N(C)S(=O)(=O)c2ccc(C)cc2)c1	0.9
CSc1nsc(SCC(=O)Nc2ccc(C)cc2)n1	98.9
CN1CCN(C(=O)NCc2nc(-c3cccc(F)c3)c(-c3ccccn3)[nH]2)CC1	1.2
CC(C)CN1c2ccccc2[C@@H]2CN(C(=O)C3CC3)CC[C@H]21	53.7
Cn1c(-c2ccccc2)cnc1NC(=O)c1cccn(CC(=O)N2CCCC2)c1=O	18.7
